Laboratory results reported in PubChem BioAssay (NCI).
This is part of a sample that, as a whole, favours compounds with a hit. Of some 83,000 tested, about 20% had one in any assay.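 Method: cells in 96-well plates; compound added at one concentration; 48 h incubation; percent growth measured; values under 10 scored active.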 Unmarked numbers belong to inactive results. The source made the active and inactive calls.

How the values were obtained:
Experiment in all cases: NCI-60 one-dose screen, 48 h (100 = growth as untreated, 0 = no growth, -100 = all killed)
Conditions in all cases: 10 µM unless noted
[1] = tested on: NCI-H23 lung
[2] = tested on: NCI-H226 lung
[3] = tested on: NCI-H322M lung
[4] = tested on: HOP-62 NSCLC
[5] = tested on: NCI-H460 lung
[6] = tested on: HOP-92 NSCLC
[7] = tested on: NCI-H522 lung
[8] = tested on: A549/ATCC NSCLC
[9] = tested on: 786-0 renal
[10] = tested on: COLO 205 colon
[11] = tested on: DU-145 prostate
[12] = tested on: K-562 leukemia
[13] = tested on: MALME-3M melanoma
[14] = tested on: MDA-MB-231 breast
[15] = tested on: RXF 393 renal
[16] = tested on: SF-268 CNS
[17] = tested on: SF-295 CNS
[18] = tested on: SF-539 CNS
[19] = tested on: UACC-257 melanoma
[20] = tested on: M14 melanoma

| Compound | growth [1] | growth [2] | growth [3] | growth [4] | growth [5] | growth [6] | growth [7] | growth [8] | growth [9] | growth [10] | growth [11] | growth [12] | growth [13] | growth [14] | growth [15] | growth [16] | growth [17] | growth [18] | growth [19] | growth [20] |
| --- | --- | --- | --- | --- | --- | --- | --- | --- | --- | --- | --- | --- | --- | --- | --- | --- | --- | --- | --- | --- |
| O=S(=O)(NCCCNc1nccc(-c2c(-c3ccc(F)c(O)c3)nc3occn23)n1)c1ccccc1 | 84.1% | 115% | 98.5% | 102% | 75.7% | 71% | 75.6% | 88.1% | 123% | 48.6% | 90.5% | 56.8% | -0.289% (active) | 57.7% | 70.9% | 97.3% | 104% | 105% | 29.1% | 17.2% |
| O=C1c2c(c3c4ccccc4[nH]c3c3ccc4ccccc4c23)C(=O)N1CCN1CCCCC1 | 30.5% | 67.5% | 61.1% | -11.9% (active) | 4.88% (active) | 53% | 38% | 32.3% | 26% | 47% | 26.2% | -7.75% (active) | 73.9% | 75.7% | 65.7% | 39.6% | 30.4% | 46.3% | 85.4% | 30.2% |
| COc1ccc(NC(=O)c2sc3nc(C)c(C(=O)/C=C/c4cccc(OC)c4)cc3c2N)cc1 | 54.6% | 71.8% | 18% | 61.8% | -7.38% (active) | 90.9% | 39.2% | 13.2% | 10.9% | 45.9% | 21.9% | 12.7% | 94.1% | 53.2% | -11.4% (active) | 34.4% | 26.9% | 71.2% | 87.9% | 70.3% |
| Cc1ccc(Sc2nnc(/N=C3\C(=O)Nc4ccccc43)s2)cc1 | 107% | 106% | 97.1% | 96.5% | 104% | 96.4% | 94.6% | 92.1% | 99.5% | 116% | 114% | 95.5% | 102% | 104% | 120% | 98.9% | 105% | 101% | 94.2% | 101% |
| CCN1CCN(c2cc(C(=O)Nc3nc(-c4cc(OC)c(OC)c(OC)c4)cs3)cc(C(F)(F)F)c2)CC1 | 79.4% | 86.8% | 78% | 82.7% | 57.3% | 42.2% | 67.6% | 81.1% | 49.1% | 58.2% | 74.9% | 3.83% (active) | 69.3% | 47% | 69.3% | 65.1% | 83.2% | 75.6% | 88.6% | 42.1% |
| O=C(Nc1cc(Cl)ccc1O)c1ccc(Nc2ccnc(C(F)(F)F)c2)cc1 | 9.34% (active) | 52.1% | 61.7% | 46.3% | 7.25% (active) | 86% | 23.7% | 36.5% | 49% | 87.9% | 42.9% | 5.89% (active) | 60.5% | 68.1% | 98.9% | 69.1% | -7.57% (active) | 80.4% | 78% | 46.8% |
| C/C(Nc1ccc(Cl)c(Cl)c1)=C1\CCOC1=O | 93.3% | 90.4% | 101% | 80.3% | 92.5% | 75.6% | 58% | 88.6% | 81.7% | 134% | 106% | 86.8% | 109% | 95% | 92.2% | 106% | 86.7% | 98.5% | 98.3% | 81.3% |
